Screening results deposited in PubChem by NMMLSC.
Exocytosis inh: lytic granule exocytosis inhibition; AID 651702; hit rate 0.66% among 360,000; TALL-104 LAMP-1 surface exposure, flow cytometry; cells stimulated with thapsigargin and PMA; inhibition, % at 10 µM;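 active = inhibition above about 55%, limit read from the data; inconclusive = no clear call, values can overlap the other calls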
ABCB6 inh 2: inhibitors of human ABC transporter ABCB6; Q9NP58; K562-ABCB6 porphyrin accumulation, flow cytometry, 1 h; hits give low values; fluorescence ratio to DMSO, % at 10 µM; hit rate 0.19% among 360,000;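 active = fluorescence ratio to DMSO below 75%, the collection mean minus 3 SD; inconclusive = too few cells collected in the well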;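 also: signal is porphyrin accumulated inside mitochondria; lower ratio means ABCB6 inhibition with less porphyrin fluorescence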
Target sequence (Q9NP58 whole entry, looked up): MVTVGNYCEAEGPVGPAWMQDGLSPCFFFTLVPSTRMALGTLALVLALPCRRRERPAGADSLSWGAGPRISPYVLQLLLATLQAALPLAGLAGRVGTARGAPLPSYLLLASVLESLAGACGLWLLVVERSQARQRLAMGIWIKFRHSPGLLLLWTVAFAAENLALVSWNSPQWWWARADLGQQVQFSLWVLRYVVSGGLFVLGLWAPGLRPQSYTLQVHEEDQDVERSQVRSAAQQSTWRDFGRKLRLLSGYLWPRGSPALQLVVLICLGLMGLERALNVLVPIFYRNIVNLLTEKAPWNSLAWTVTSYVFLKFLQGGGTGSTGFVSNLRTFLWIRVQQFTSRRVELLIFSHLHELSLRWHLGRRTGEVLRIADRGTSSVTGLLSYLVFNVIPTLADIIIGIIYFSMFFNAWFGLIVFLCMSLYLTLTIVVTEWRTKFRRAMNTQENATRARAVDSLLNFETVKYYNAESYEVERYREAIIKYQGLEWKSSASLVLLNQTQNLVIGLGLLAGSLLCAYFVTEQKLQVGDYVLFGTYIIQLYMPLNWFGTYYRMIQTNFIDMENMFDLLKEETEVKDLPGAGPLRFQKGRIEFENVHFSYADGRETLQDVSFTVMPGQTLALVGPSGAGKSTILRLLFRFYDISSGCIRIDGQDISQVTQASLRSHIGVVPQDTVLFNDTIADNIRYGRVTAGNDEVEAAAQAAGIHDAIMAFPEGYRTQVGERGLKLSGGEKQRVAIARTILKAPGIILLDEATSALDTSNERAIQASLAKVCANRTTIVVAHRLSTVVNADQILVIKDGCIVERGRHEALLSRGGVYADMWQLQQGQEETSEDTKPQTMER
Myeloid diff MLP: promotes myeloid progenitor differentiation | ER-HoxA9 myeloid progenitors, lysozyme-GFP differentiation, flow cytometry | calls only at 10 µM | hit rate 1% among 360,000;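 active = normalized GFP-positive differentiation at or above the plate's own cutoff, the solvent-only control mean plus 3 SD; inconclusive = no clear call, values can overlap the other calls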;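 also: cells exposed to compound for four days before flow analysis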
Of the large screens only hits and unclear results are named; the others gave an inactive call; ! = a repeat was not active. An excerpt weighted towards active compounds, which were near 1.8% of everything screened.

COc1ccc(CN2CCC(Cc3ccccc3)CC2)cc1OC	none
O=C(N/N=C/c1ccc(OC(=O)c2ccc([N+](=O)[O-])cc2)cc1)c1cccnc1	none
COCCOC(=O)C(C#N)c1nc2ccccc2nc1N1CCN(Cc2ccccc2)CC1 (centres undefined)	Myeloid diff MLP active
Cc1ccccc1OCC(=O)Nc1sc2c(c1C#N)CC(C)(C)NC2(C)C	Exocytosis inh 59
CCS(=O)(=O)c1ccc2c(c1)N(S(C)(=O)=O)CC(C(=O)NCc1ccccc1OC)O2 (centres undefined)	none
CCCc1nc2ccc(NC(C)=O)cc2c(=O)n1Cc1cccc(Cl)c1	none
O=C(NCc1ccccc1)c1cc(C2CCCCN2C(=O)c2ccc(Cl)cc2)on1 (centres undefined)	none
OC(c1ccc(Cl)cc1)c1nccc2ccccc12 (centres undefined)	none
O=C(OCN1C(=O)c2ccccc2C1=O)C1CCCCC1	none
CN1CCN(Cc2nc3ccccc3c(=O)n2Cc2nc(-c3ccc4ccccc4c3)cs2)CC1	Exocytosis inh 65!, Myeloid diff MLP inconclusive
COc1ccc2c(c1)cc(C(=O)N[C@H](C(=O)N1CCC(C(=O)O)CC1)C(C)C)n2C	none
CCOc1ccc(C(=O)NC2CC(=O)N(c3ccc4c(c3)OCCO4)C2)cc1 (centres undefined)	none
COc1ccc(-c2cc(C(F)F)n3ncc(C(=O)NCC4CCCO4)c3n2)cc1 (centres undefined)	none
Cc1[nH]c2ccccc2c1C(=O)CSc1nc2cc(S(=O)(=O)N3CCCCC3)ccc2o1	ABCB6 inh 2 69.0
COc1ccc(CCNc2nc(C)c(C(C)=O)s2)cc1OC	none
COc1ccccc1C(=O)OCC(=O)Nc1cccc(S(=O)(=O)N2CCCC2)c1	none
COc1ccccc1Cc1c(-c2ccc(Cl)cc2)nc2c(Cl)cc(C(F)(F)F)cn12	none
CCOC(=O)c1sc(NC(=O)CSc2nnnn2-c2ccccc2)nc1C	none
CC(Oc1ccc(-c2ccccc2)cc1)C(=O)N/N=C/c1cccnc1 (centres undefined)	Exocytosis inh 56
Cc1cc(N/N=C/c2ccc([N+](=O)[O-])o2)nc2ccccc12	Myeloid diff MLP active
C=CC[n+]1ccn(-c2nc3ccccc3nc2[N-]S(=O)(=O)c2cccs2)c1	Myeloid diff MLP active
Nc1ccc(C2=Nc3cccc4cccc(c34)N2)cc1	none
CCOC(=O)N(C)C[C@H]1OCc2cnnn2CCCC(=O)N([C@@H](C)CO)C[C@H]1C	none
CCOC(=O)c1c(-c2ccc(C)o2)csc1NC(=O)CSc1nnnn1-c1ccccc1	Exocytosis inh 95
Cc1ccc(F)cc1NC(=O)CSc1nc(Nc2ccccc2)nc(N2CCOCC2)n1	Myeloid diff MLP active
O=C(CSc1nnc(-c2c[nH]c3ccccc23)o1)N(Cc1ccccc1)c1ccc(F)cc1	Exocytosis inh 78.2
CCn1c(SCCC(=O)O)nnc1-c1cccnc1	none
COc1ccc(C2C(C(C)=O)=C(O)C(=O)N2CCCn2ccnc2)cc1OC (centres undefined)	none
CCCCSCc1ccc(C(=O)O)o1	Myeloid diff MLP active
C[C@@H](c1ccccc1)N1C[C@@H](COCc2ccccc2)Oc2cc(N3CCC[C@@H]3CO)ccc2S1(=O)=O	none
O=[N+]([O-])c1ccc(/C=C/C2=NN(c3ccccc3)C(c3ccco3)C2)cc1 (centres undefined)	Myeloid diff MLP active (no result: ABCB6 inh 2)
COc1ccccc1/C=C/C(=O)N1CCN(S(=O)(=O)c2cc(C)ccc2C)CC1	none
Cc1c(C(=O)OCC(=O)NCc2ccco2)cccc1[N+](=O)[O-]	none
ON=C1c2ccccc2-c2ccccc21	none
O=C(O)COc1ccccc1C(Nc1cccnc1)c1cc(Cl)c2cccnc2c1O (centres undefined)	none
COc1cccc(-c2nnc(-c3ccccc3NC(=O)c3ccc(C(C)(C)C)cc3)o2)c1	none
c1ccc(N2CCN(Cc3nc4ccccc4[nH]3)CC2)nc1	Myeloid diff MLP active
O=C(N/N=C/c1ccc([N+](=O)[O-])cc1)c1[nH]ncc1Br	none
COC1OC2COC(c3ccccc3)OC2C2OC12 (centres undefined)	none
CC(C)(C)c1ccc(CNC(=O)c2ccc3c(c2)NC(=O)CO3)cc1	Myeloid diff MLP active
CCN(CC(=O)Nc1ccccc1C(F)(F)F)C(=O)c1ccc(NC(=O)c2cccs2)cc1	none
